This passage reports inhibition results from PubChem BioAssay.

Test [1] addresses Nuclear receptor coactivator 3 (Homo sapiens) (UniProt Q9Y6Q9). Kind of test: SRC3 coactivator transcriptional activity inhibitors, confirmation, cell-based, luminescence, quadruplicate (AID 588792;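 active = mean inhibition over 43.08%, the solvent-only control mean plus 3 SD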;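 note: 0% = DMSO treated cells and 100% = gossypol at 36 µM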). To be noted: HEK293 GAL4-SRC3 luciferase reporter, at 3.6 µM, hits give high values. A general note: Reporter assays use an easily measured gene product as a stand-in for the process of interest.

Test [2] deals with transactivating tegument protein VP16 (Human herpesvirus 1), Gal4-VP16 luciferase reporter. Kind of test: VP16 transactivation inhibitors, counter-screen for SRC3 inhibitor project, cell-based, luminescence, high throughput (AID 588794; in the data active = inhibition above about 30%). To be noted: mammalian cells, VP16-driven luciferase reporter luminescence; at 3.6 µM; hits give high values. (Counterscreens check selectivity or assay interference.)

For test [3], the target named is Nuclear receptor coactivator 1 (Homo sapiens) (UniProt Q15788). The test is described as follows: SRC1 coactivator transcriptional activity inhibitors, confirmation, cell-based, luminescence, quadruplicate (AID 588820;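 active = mean inhibition above 46.68%, the untreated control wells mean plus 3 SD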;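 note: 0% = DMSO wells and 100% = gossypol 36 µM treated wells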). As to conditions: HEK293 GAL4-SRC1 luciferase reporter, at 3.6 µM, hits give high values.
A short description of test [4]: VP16 transactivation inhibitors, counter-screen for SRC1 inhibitor project, cell-based, luminescence, high throughput (AID 588824). As to conditions: cell-based VP16 transactivation luciferase luminescence; at 3.6 µM; hits give high values.
A short description of test [5]: StAR promoter reporter inhibitors, counter-screen for LRH-1 inverse agonist project, cell-based, luminescence, high throughput (AID 651611; in the data active = inhibition above about 28%). As to conditions: StAR promoter luciferase reporter counterscreen, at 3.6 µM, hits give high values.
The target of test [6] is Nuclear receptor subfamily 5 group A member 2 (Homo sapiens) (UniProt O00482). Kind of test: LRH-1 (NR5A2) inverse agonists, retest, confirmation, cell-based, luminescence (AID 651613; in the data active = inhibition above about 42%;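 note: HEK293T cells co-transfected with LRH-1 and StAR promoter luciferase reporter; 0% = vehicle wells and 100% = parental cells lacking receptor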). As to conditions: cell-based LRH-1 luciferase reporter, inverse agonism; at 3.6 µM; hits give high values.
For test [7], the target named is Steroidogenic factor 1 (Homo sapiens) (UniProt Q13285). Kind of test: SF1 (NR5A1) inverse agonists, counter-screen for LRH-1 inverse agonist project, cell-based, luminescence, high throughput (AID 651614; in the data active = inhibition above about 44%;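 note: cells cotransfected with StAR promoter reporter and SF1 expression vector; 0% = vehicle on cells with receptor and 100% = vehicle on cells lacking receptor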). As to conditions: cell-based SF1 luciferase reporter, at 3.6 µM, hits give high values.
Test [8] in a line: VP16 transactivation reporter inhibitors, counter-screen for LRH-1 inverse agonist project, cell-based, luminescence, high throughput (AID 651615; in the data active = inhibition above about 33%). As to conditions: Gal4-VP16 luciferase reporter cells, at 3.6 µM, hits give high values.

Where “and” joins values, the source holds several entries; their conditions need not be identical. Identical values can stand only once. Values without a mark were called inactive. Calls of active or inactive are those of the source. Cut-off read from the data, not from the text of the source, unless noted: active = inhibition above about 25%; inactive = the rest.

Sequence of Nuclear receptor coactivator 1 (Homo sapiens) (Q15788 whole entry, looked up, the tested form may be a part): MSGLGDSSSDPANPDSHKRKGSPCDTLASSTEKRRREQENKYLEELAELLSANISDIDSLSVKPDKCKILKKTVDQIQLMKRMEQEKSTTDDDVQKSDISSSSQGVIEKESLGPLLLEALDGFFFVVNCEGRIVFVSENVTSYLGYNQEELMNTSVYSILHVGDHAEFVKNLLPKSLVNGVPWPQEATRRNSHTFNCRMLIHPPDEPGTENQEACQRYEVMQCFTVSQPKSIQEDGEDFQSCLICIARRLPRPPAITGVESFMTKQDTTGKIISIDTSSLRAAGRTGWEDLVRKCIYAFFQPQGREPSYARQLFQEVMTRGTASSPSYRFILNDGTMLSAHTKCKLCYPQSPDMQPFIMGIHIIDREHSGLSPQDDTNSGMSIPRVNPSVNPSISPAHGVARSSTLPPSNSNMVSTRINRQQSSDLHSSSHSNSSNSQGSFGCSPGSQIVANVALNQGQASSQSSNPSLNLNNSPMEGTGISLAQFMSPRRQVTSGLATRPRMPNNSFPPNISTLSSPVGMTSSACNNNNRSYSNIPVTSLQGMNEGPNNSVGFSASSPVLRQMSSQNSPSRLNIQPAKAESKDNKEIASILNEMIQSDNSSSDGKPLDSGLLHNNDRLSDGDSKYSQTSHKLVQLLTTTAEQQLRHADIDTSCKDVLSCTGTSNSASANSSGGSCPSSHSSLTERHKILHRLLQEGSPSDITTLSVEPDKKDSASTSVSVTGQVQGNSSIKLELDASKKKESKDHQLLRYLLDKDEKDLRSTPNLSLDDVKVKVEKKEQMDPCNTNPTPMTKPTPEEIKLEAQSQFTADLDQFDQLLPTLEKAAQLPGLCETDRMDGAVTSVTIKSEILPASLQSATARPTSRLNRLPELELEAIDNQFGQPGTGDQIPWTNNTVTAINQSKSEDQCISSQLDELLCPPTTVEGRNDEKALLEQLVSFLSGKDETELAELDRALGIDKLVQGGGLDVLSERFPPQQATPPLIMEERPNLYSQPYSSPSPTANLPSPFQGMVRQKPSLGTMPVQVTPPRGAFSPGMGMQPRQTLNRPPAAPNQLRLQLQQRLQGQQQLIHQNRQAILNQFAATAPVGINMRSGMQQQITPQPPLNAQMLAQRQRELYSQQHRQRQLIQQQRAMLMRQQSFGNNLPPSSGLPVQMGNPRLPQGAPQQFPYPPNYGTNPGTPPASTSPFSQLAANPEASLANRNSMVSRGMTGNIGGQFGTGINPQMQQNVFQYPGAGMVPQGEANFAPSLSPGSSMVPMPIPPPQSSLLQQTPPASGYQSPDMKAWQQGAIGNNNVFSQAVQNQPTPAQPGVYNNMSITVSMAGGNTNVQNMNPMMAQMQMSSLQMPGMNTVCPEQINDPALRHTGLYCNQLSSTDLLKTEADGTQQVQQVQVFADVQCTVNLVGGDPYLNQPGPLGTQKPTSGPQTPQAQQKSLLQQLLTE
Sequence of Nuclear receptor coactivator 3 (Homo sapiens) (Q9Y6Q9 whole entry, looked up, the tested form may be a part): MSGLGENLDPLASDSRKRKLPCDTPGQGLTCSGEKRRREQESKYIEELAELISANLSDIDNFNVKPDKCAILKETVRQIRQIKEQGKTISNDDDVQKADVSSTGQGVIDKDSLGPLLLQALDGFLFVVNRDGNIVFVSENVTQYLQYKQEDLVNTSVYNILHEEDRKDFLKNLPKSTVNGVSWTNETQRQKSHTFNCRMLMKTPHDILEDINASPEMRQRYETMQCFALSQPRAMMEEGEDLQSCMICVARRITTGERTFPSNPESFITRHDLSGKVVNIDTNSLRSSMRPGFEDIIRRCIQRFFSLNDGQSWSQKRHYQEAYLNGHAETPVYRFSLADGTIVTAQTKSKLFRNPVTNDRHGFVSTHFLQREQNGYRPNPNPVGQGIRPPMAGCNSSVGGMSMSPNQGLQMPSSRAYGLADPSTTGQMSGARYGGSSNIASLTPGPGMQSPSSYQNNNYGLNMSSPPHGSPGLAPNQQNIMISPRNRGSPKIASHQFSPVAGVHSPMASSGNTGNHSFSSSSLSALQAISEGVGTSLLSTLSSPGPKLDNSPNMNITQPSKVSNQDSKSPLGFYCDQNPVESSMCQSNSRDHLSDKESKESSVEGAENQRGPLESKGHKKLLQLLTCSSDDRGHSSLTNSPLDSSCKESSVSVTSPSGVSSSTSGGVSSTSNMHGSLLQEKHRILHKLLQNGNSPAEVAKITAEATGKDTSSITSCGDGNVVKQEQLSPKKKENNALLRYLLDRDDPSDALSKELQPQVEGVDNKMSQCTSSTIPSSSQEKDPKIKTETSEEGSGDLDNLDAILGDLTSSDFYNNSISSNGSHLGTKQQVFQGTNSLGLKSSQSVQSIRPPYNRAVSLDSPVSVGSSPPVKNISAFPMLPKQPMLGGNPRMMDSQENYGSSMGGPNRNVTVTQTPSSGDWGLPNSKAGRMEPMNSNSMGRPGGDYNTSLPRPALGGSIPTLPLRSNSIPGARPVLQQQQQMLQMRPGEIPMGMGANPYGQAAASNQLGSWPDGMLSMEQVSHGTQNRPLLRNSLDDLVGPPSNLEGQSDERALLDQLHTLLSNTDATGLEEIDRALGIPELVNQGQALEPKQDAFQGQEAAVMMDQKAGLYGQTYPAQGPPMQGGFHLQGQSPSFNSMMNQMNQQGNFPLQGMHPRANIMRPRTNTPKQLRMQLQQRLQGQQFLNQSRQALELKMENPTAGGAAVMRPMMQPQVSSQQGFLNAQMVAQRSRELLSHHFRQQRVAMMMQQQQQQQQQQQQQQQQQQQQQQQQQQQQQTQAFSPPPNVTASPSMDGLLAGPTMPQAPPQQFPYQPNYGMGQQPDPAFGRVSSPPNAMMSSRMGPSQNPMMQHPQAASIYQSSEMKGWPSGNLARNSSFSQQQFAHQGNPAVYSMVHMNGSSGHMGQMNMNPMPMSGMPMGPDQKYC
Sequence of Nuclear receptor subfamily 5 group A member 2 (Homo sapiens) (O00482 whole entry, looked up): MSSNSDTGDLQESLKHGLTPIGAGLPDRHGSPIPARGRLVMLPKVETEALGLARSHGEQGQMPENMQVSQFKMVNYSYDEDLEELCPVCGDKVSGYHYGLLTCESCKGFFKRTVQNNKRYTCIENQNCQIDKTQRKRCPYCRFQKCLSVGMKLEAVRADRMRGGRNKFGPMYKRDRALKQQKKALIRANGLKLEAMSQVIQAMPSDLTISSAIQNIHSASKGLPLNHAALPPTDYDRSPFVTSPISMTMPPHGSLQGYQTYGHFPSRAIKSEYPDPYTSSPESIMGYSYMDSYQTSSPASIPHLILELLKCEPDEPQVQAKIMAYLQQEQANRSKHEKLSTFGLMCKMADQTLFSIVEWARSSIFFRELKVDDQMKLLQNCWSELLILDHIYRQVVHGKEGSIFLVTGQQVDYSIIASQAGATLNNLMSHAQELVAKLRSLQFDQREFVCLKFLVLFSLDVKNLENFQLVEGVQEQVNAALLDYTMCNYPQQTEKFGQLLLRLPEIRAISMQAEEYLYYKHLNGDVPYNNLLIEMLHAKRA
Sequence of Steroidogenic factor 1 (Homo sapiens) (Q13285 whole entry, looked up, the tested form may be a part): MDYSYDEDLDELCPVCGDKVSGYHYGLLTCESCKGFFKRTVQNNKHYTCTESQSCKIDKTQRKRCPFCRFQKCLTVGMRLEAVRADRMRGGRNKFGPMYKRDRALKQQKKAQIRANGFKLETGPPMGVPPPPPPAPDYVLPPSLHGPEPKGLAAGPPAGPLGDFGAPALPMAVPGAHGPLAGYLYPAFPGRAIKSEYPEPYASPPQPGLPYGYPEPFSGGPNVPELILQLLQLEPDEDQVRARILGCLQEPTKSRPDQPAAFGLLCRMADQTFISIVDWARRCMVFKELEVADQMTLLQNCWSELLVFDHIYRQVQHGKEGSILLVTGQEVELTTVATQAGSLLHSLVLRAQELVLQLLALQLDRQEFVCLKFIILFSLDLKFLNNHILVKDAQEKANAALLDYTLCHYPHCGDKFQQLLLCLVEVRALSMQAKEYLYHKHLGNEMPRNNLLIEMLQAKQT

Broadly, the inhibition is the drop in the measured response relative to a control, in per cent. With `COc1cc2c(cc1O)C[C@H]1NCCc3cc4c(c-2c31)OCO4`, the inhibition in test [1] was 32.3%; in test [2], 33.2% (active); in test [3], 22.1%; in test [4] it was 40.2% (active).

Consider `CN(C)c1ccc(/C=C/c2cc[n+](C)c3ccccc23)cc1`, for which the inhibition was 55.9% (active) and 45.3% (active) in test [1]; 74% (active) and 71.3% (active) in test [2]; 40.2% and 45.5% in test [3]; 77.9% (active) and 78.6% (active) in test [4]; 72.7% (active) and 74.2% (active) in test [5]; 102% (active) and 107% (active) in test [6]. Also, the inhibition is 86.9% (active) and 89.7% (active) in test [7]; 82% (active) and 84% (active) in test [8].

Turning to `COC(=O)[C@]12OC[C@]34C([C@@H](O)[C@@H]1O)[C@]1(C)CC(=O)C(O)=C(C)[C@@H]1C[C@H]3OC(=O)[C@H](O)[C@@H]24` (stereo partly specified), the inhibition in test [1] is 71.6% (active); in test [2], 64.2% (active); in test [3], -32.4%; in test [4] it was 68.8% (active).

As for `O=c1[nH]c2ccccc2n1C1CCN(C(c2ccccc2OC(F)(F)F)c2nnnn2Cc2ccccc2)CC1` (stereo unspecified), the inhibition is -2.46% in test [1], 2.54% in test [2], -29% in test [3] and 0.5% in test [4].

With `CCC(C)NC(=O)CCC(=O)OC1O[C@H]2OC3(C)CC[C@H]4[C@H](C)CCC(C1C)C24OO3` (stereo partly specified), the inhibition is 63.7% (active) in test [1]; 83.6% (active) in test [2]; 47.4% (active) in test [3]; 82% (active) in test [4]; 75% (active) in test [5]; 102% (active) in test [6]. Besides, the inhibition in test [7] was 91.8% (active); in test [8] it was 84.7% (active).

For `CCN1/C(=C/C=C/C2=[N+](CC)c3ccccc3C2(C)C)C(C)(C)c2ccccc21`, the inhibition in test [1] was 97.1% (active); in test [2], 87.3% (active); in test [3], 51.5% (active); in test [4] it was 87.5% (active); in test [5], 86.7% (active); in test [6] it was 110% (active). In addition, the inhibition in test [7] is 96.1% (active); in test [8] it was 96.7% (active).

For the compound `C/C(=N\Nc1ccccc1)c1c(O)[nH]c(=O)[nH]c1=O`, the inhibition is 0.35% in test [1], 17.7% in test [2], -2.36% in test [3] and 13.6% in test [4].

On to `CNC(=O)c1cccn(Cc2cccc(C(F)(F)F)c2)c1=O`, for which the inhibition is 19.5% in test [1], -23.9% in test [2], -26.7% in test [3] and -25.9% in test [4].

Consider `CN(C)c1ccc(C(=O)N/N=C/C23CC[C@@H](O)CC2(O)CC[C@@H]2[C@@H]3CCC3(C)C(C4=CC(=O)OC4)CCC23O)cc1` (stereo partly specified), for which the inhibition was 1.62% in test [1], 23.4% in test [2], -57.9% in test [3] and 7.1% in test [4].

In the case of `CN1CCN(c2ccc([N+](=O)[O-])c3no[n+]([O-])c23)CC1`, the inhibition in test [1] was 98.6% (active); in test [2], 96.4% (active); in test [3], 93.7% (active); in test [4], 96% (active); in test [5] it was 97% (active); in test [6], 111% (active). In addition, the inhibition in test [7] was 98.9% (active); in test [8], 97.9% (active).

For `CC1=CC2OC3CC4OC(=O)C=CC=CC(=O)OCCC(C)C(O)C(=O)OCC2(CC1O)C4(C)C31CO1` (stereo unspecified), the inhibition in test [1] was 98% (active); in test [2], 96.8% (active); in test [3], 96.8% (active); in test [4], 95.6% (active).

In the case of `O=c1[nH]c2ccccc2n1C1CCN(C(c2cccc3ccccc23)c2nnnn2Cc2ccccc2)CC1` (stereo unspecified), the inhibition is 13.1% in test [1]; 8.16% in test [2]; -24.4% in test [3]; -4.89% in test [4]; 53.6% (active) in test [5]; 18.9% in test [6]. For the same compound, the inhibition in test [7] was 28.4%; in test [8], 9.13%.

With `CCC(C)(O)C(=O)OC1C(=O)OC2CC3C(C)=CC(O)C(O)C3(C)C3C4(O)OCC23C1C(C)C4O` (stereo unspecified), the inhibition in test [1] was 38.8%; in test [2] it was 65.8% (active); in test [3] it was 36.7%; in test [4], 72% (active); in test [5], 79.5% (active); in test [6] it was 103% (active). Also, the inhibition is 92.4% (active) in test [7] and 87% (active) in test [8].

Consider `CN1CCN(c2ncnc3ccc(Br)cc23)CC1`, for which the inhibition in test [1] is 42.3%; in test [2], 37.6% (active); in test [3], 31.2%; in test [4] it was 33.4% (active).

With `O=c1[nH]c2ccccc2n1C1CCN(C(CCc2ccccc2)c2nnnn2Cc2ccccc2)CC1` (stereo unspecified), the inhibition in test [1] is 34.6%; in test [2], 40.3% (active); in test [3], 12%; in test [4], 36.7% (active).

Turning to `C[C@H]1CCC[C@@H](O)CCC/C=C/c2cc(O)cc(O)c2C(=O)O1`, the inhibition is 61.8% (active) in test [1], 63.4% (active) in test [2], 29.2% in test [3] and 56.1% (active) in test [4].

Take `COc1ccc(-[n+]2c(-c3ccccc3)cc(-c3ccc(C)cc3)cc2-c2ccccc2)cc1`: the inhibition in test [1] is 85.5% (active); in test [2], 87.3% (active); in test [3], 71.9% (active); in test [4] it was 88.3% (active); in test [5], 82.7% (active); in test [6], 111% (active). Moreover, the figures for the inhibition in test [7] and in test [8] were 96.9% (active) and 98.2% (active), respectively.

With `COC(=O)C12OCC34C(CC5C(C)=C(O)C(=O)CC5(C)C3C(O)C1O)OC(=O)C(OC(=O)/C=C(\C)C(C)C)C24` (stereo unspecified), the inhibition was 99% (active) in test [1]; 97.6% (active) in test [2]; 98.1% (active) in test [3]; 97.7% (active) in test [4]; 96.7% (active) in test [5]; 110% (active) in test [6]. The inhibition in test [7] was 98.9% (active); in test [8], 97.9% (active).

With `CNC(=O)c1cccn(Cc2cc(C(F)(F)F)cc(C(F)(F)F)c2)c1=O`, the inhibition in test [1] was 28.4%; in test [2], 11%; in test [3] it was 10.9%; in test [4] it was 3.5%.

Regarding `Cc1ccc(-c2cc(-c3ccc(C)cc3)[n+](C)o2)cc1`, the inhibition was 62.4% (active) in test [1]; 47.2% (active) in test [2]; -3.35% in test [3]; 47.1% (active) in test [4]; 27.6% in test [5]; 78.7% (active) in test [6]. Besides, the inhibition in test [7] was 65.7% (active); in test [8], 67.3% (active).
